Records with an inconclusive call do not appear. Active and inactive are the calls of the source. Calls follow the shape of the dose curve; as a rule, active = well fitted curve in the direction sought with a large enough effect; inconclusive = small, poorly fitted or top-dose-only effect, or another doubt; inactive = no such curve, though single readings can be large; an effect the other way counts as inactive or inconclusive.
Columns and labels:
[1] = MultiTox-Fluor Cytotoxicity Assay - LYMP1-001 - Live Cells (AID 947); details: LYMP1-001 lymphoblastoid cells, live-cell protease fluorescence viability; series mostly up to 92.2 µM
[2] = Cell Viability - LYMP1-002 - Assay at 16 hr (AID 948); details: LYMP1-002 lymphoblastoid cell viability; series mostly up to 92.2 µM
Procedure, shortened: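 LYMP1-002 human lymphoblastoid cells, 2500/well, were treated with compounds for 16 hr at 37 C in complete medium. Viability was read as intracellular ATP by CellTiter-Glo luminescence, and AC50 was derived from a Hill fit to concentration-response data.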

[3] = MultiTox-Fluor Cytotoxicity Assay - LYMP1-003 - Dead Cells (AID 961); details: LYMP1-003 lymphoblastoid cells, dead-cell protease fluorescence; series mostly up to 92.2 µM; also: nearly all actives have a fitted effect of over 70% in size
Procedure, shortened: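 Dead-cell protease release, detected as bis-AAF-R110 fluorescence at 485/520 nm, was measured in LYMP1-003 cells after 16 h compound treatment at 37 C. AC50 values came from Hill-modeled qHTS curves normalized to DMSO (0%) and 15 uM tetraoctylammonium bromide (100%).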

[4] = MultiTox-Fluor Cytotoxicity Assay - LYMP1-003 - Live Cells (AID 962); details: LYMP1-003 lymphoblastoid cells, MultiTox-Fluor live-cell protease fluorescence; series mostly up to 92.2 µM;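 also: cells exposed to compound for 16 hours at 37 °C; cytotoxic hits lower the live-cell protease signal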
Procedure, shortened: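 Acute cytotoxicity is scored as a drop in live-cell protease activity in human lymphoblastoid LYMP1-003 cells after 16 hr compound exposure at 37 C. AC50 values come from Hill-equation modelling of concentration-response data.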

[5] = Cell Viability - LYMP1-003 - Assay at 24 hr (AID 963); details: LYMP1-003 lymphoblastoid cell viability; series mostly up to 92.2 µM
Procedure, shortened: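 Cytotoxicity is scored as a concentration-dependent fall in ATP-linked luciferase signal in human lymphoblastoid LYMP1-003 cells treated 24 hr at 37 C in complete culture medium.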

[6] = Cell Viability - LYMP1-003 - Assay at 40 hr (AID 964); details: LYMP1-003 lymphoblastoid viability; series mostly up to 92.2 µM; also: nearly all actives have a fitted effect of over 60% in size
Procedure, shortened: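 Luminescent ATP signal (CellTiter-Glo) served as the viability read-out after 40 hr compound treatment of human lymphoblastoid LYMP1-003 cells at 37 C. Decreases in ATP were fitted with the Hill equation to give AC50.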

[7] = Cell Viability - LYMP2-003 (AID 965); details: LYMP2-003 lymphoblastoid cell viability; series mostly up to 92.2 µM;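 also: cells exposed to compounds for 24 h before reading; nearly all actives have a fitted effect of over 50% in size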
Procedure, shortened: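 Human lymphoblastoid LYMP2-003 cells, 2500/well, exposed to compounds for 24 h at 37 C in complete medium. Viability read as intracellular ATP by CellTiter-Glo luminescence; AC50 from Hill-equation fits of qHTS concentration-response data.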

[8] = Cell Viability - LYMP2-004 (AID 966); details: LYMP2-004 lymphoblastoid cell viability, qHTS; series mostly up to 92.2 µM; also: nearly all actives have a fitted effect of over 65% in size
Procedure, shortened: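 qHTS cytotoxicity: human lymphoblastoid line, 24 hr compound treatment, 37 C, complete medium. Viability read as cellular ATP via luciferase luminescence; tetraoctylammonium bromide served as positive control.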

[9] = Cell Viability - LYMP2-009 (AID 968); details: LYMP2-009 lymphoblastoid cell viability; series mostly up to 92.2 µM; also: nearly all actives have a fitted effect of over 55% in size
[10] = Cell Viability - LYMP2-011 (AID 969); details: LYMP2-011 lymphoblastoid cells viability; series mostly up to 92.2 µM; also: nearly all actives have a fitted effect of over 60% in size
Procedure, shortened: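 In this qHTS cytotoxicity format, compounds are tested across concentrations on human lymphoblastoid cells in complete medium for 24 hours at 37 C. Viability is taken as cellular ATP measured by luciferase luminescence.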

[11] = Cell Viability - LYMP2-013 (AID 970); details: LYMP2-013 lymphoblastoid cells viability; series mostly up to 92.2 µM; also: nearly all actives have a fitted effect of over 55% in size
Procedure, shortened: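 Cytotoxicity is scored as a concentration-dependent drop in intracellular ATP in human lymphoblastoid cells after 24 hr compound exposure at 37 C. ATP is quantified by luciferase luminescence, and AC50 values come from Hill-equation modeling.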

[12] = Cell Viability - LYMP2-015 (AID 971); details: LYMP2-015 lymphoblastoid cell viability; series mostly up to 92.2 µM; also: nearly all actives have a fitted effect of over 55% in size
Procedure, shortened: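 Cells are seeded at 2500 per well and incubated 5 hr at 37 C. Compounds are added across a concentration series for 24 hr at 37 C. CellTiter-Glo is added, and luminescence is read after 30 min at room temperature.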

[13] = Cell Viability - LYMP2-017 (AID 972); details: LYMP2-017 lymphoblastoid cell viability; series mostly up to 92.2 µM; also: nearly all actives have a fitted effect of over 55% in size
Procedure, shortened: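 Cytotoxicity is scored as a concentration-dependent drop in cellular ATP in a human lymphoblastoid line after 24 hr treatment at 37 C. Values are AC50s from Hill-equation modelling.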

[14] = Cell Viability - LYMP2-019 (AID 973); details: LYMP2-019 lymphoblastoid cell line viability; series mostly up to 92.2 µM; also: nearly all actives have a fitted effect of over 55% in size
Procedure, shortened: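 Cytotoxicity is scored as a concentration-dependent drop in cellular ATP after cells (2500/well) receive compound for 24 hr at 37 C. Tetraoctylammonium bromide serves as positive control.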

[15] = Cell Viability - LYMP2-021 (AID 974); details: LYMP2-021 lymphoblastoid cells viability; series mostly up to 92.2 µM
Procedure, shortened: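 Loss of cellular ATP, measured with a luciferase-based CellTiter-Glo readout, serves as the toxicity signal in human lymphoblastoid cells treated for 24 hours at 37 C. Potency is reported as AC50 from a standard Hill model.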

[16] = Cell Viability - LYMP2-023 (AID 975); details: LYMP2-023 lymphoblastoid cell viability; series mostly up to 92.2 µM; also: nearly all actives have a fitted effect of over 55% in size
Procedure, shortened: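 Steps: seed 2500 human lymphoblastoid cells per well, incubate 5 hr at 37 C, add compound for 24 hr at 37 C, add CellTiter-Glo, hold 30 min at room temperature, read luminescence. AC50 derived by Hill modelling.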

[17] = Cell Viability - LYMP2-025 (AID 976); details: LYMP2-025 lymphoblastoid cell viability; series mostly up to 92.2 µM
Procedure, shortened: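 Acute cytotoxicity is scored as a concentration-dependent fall in intracellular ATP, measured by luciferase luminescence, in human lymphoblastoid LYMP2-025 cells exposed to compound for 24 hours at 37 C. AC50 values come from standard Hill fits.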

[18] = Cell Viability - LYMP2-002 (AID 977); details: LYMP2-002 lymphoblastoid cell viability, qHTS; series mostly up to 92.2 µM;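 also: compound exposure lasted 24 h at 37 °C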
Procedure, shortened: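 Human lymphoblastoid cells, 2500/well, complete medium; 5 h 37 C settle; compound 24 h 37 C; CellTiter-Glo, 30 min RT; luminescence. Decrease in ATP = cytotoxicity; AC50 via Hill equation.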

[19] = Cell Viability - LYMP2-006 (AID 978); details: LYMP2-006 lymphoblastoid cell viability, qHTS; series mostly up to 92.2 µM; also: nearly all actives have a fitted effect of over 60% in size
Procedure, shortened: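 Human lymphoblastoid cells (LYMP2-006), 2500/well in complete medium, were treated with compound for 24 hr at 37 C. Cellular ATP was read by CellTiter-Glo luminescence after 30 min, and AC50 values came from Hill-equation fits of concentration-response data.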

[20] = Cell Viability - LYMP2-007 (AID 979); details: LYMP2-007 lymphoblastoid cell viability; series mostly up to 92.2 µM;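 also: cells exposed to compound for 24 h before reading; nearly all actives have a fitted effect of over 60% in size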
Procedure, shortened: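 Cells are seeded at 2500 per well and rested 5 hr. Compounds are then added over a concentration series for 24 hr at 37 C. CellTiter-Glo is added for 30 min at room temperature before luminescence reading.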

Measured: Potency

COC(=O)c1ccccc1C(=O)OC
inactive: all assays above

CCOc1cc(C=O)ccc1O
inactive: all assays above

Reference: PubChem BioAssay (NCATS)
